Among the data in PubChem BioAssay AID777 (Sanford-Burnham Center for Chemical Genomics, 2007) are inhibition values, retold here.

About 19,000 (20%) of roughly 96,000 compounds were called active. These entries were drawn from the full list. A number with no mark means an inactive call.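 How the source made its calls: active means blocking of liver enzyme CYP2C9 beyond about 50% at 5 µM (limit read from the data); inactive means the rest.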

Cytochrome P450 2C9 (Homo sapiens), sequence (P11712 whole entry, looked up): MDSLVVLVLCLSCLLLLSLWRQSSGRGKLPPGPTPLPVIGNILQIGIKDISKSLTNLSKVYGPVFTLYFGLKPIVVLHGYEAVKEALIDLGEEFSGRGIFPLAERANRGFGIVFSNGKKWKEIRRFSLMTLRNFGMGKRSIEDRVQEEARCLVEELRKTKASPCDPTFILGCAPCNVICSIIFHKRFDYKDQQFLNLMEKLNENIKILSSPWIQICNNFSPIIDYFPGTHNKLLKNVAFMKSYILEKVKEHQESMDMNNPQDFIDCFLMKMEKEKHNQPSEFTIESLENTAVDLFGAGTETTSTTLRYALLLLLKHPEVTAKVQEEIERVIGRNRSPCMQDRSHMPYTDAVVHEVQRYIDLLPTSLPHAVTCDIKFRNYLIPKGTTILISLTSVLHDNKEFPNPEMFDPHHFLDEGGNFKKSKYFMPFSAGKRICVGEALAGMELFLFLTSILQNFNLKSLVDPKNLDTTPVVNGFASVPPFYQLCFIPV

The assay addresses Cytochrome P450 2C9 (Homo sapiens) (UniProt P11712). As to the kind of experiment: blockers of cytochrome P450 2C9 activity – biochemical, luminescence, ADME assay, primary screen (AID 777). The conditions noted are these: CYP2C9 Supersomes, luciferin-H conversion, at 5 µM, stronger effect = higher value.
Turning to `Cc1cc(=O)n2c3c(cccc13)CCC2`, the inhibition is -60.9%. Next, `Cc1cc(C)cc(OCC(=O)Nc2nc3ccc([N+](=O)[O-])cc3s2)c1`: 48.4%; `O=c1oc2cc(O)ccc2cc1-c1ccc(F)cc1`: 27.8%; `CCOC(=O)Cc1csc(NC(=O)CSc2nc(C)cc(=O)[nH]2)n1`: 23.2%. For `O=C1N=C(N2CCOCC2)S/C1=C\C=C/c1ccccc1` the value was -28.7%; for `Cc1ccc(N2C(=O)C3C(c4ccccc4)(C2=O)C3(c2ccccc2)c2ccccc2)cc1` (centres undefined), 28.1%; for `Cc1ccc(C(=O)N2CCN(C(=O)N3CCOCC3)CC2)cc1`, 11.5%. For `Cc1cccc(OCC(O)Cn2c(=N)n(CCN3CCOCC3)c3ccccc32)c1` (centres undefined) the value was -8.4%; for `COc1ccc(S(=O)(=O)Nc2c(C)n(C)n(-c3ccccc3)c2=O)cc1`, -4.2%. As for `COc1cccc(-c2nc(S(=O)(=O)c3ccccc3)c(N3CCOCC3)o2)c1`, the inhibition is 27.5%. Next, `O=S(=O)(O)c1nc2ccccc2n1Cc1ccc(Cl)cc1Cl`: 74.7% (active); `O=C(/C=C/c1cc2c(cc1Br)OCO2)NCc1ccc(Cl)cc1`: -6.4%. Turning to `CCCn1c(C(Cc2ccccc2)NC(=O)COC)nc2ccccc21` (centres undefined), the inhibition was 74.5% (active). For `COc1ccccc1OCCNc1cc(N2CCOCC2)ccc1[N+](=O)[O-]` the value was 55.8% (active).

On to `COc1ccc(OC)c(NC(=O)c2cnn(-c3ccccc3Cl)c2NC(=O)c2ccco2)c1`, for which the inhibition is 24.5%.

Consider `Cc1cnc(NC(=O)C2CCCC2)s1`, for which the inhibition was 10.7%. For `CCCOc1ccccc1C(=O)NCCCC(=O)O` the value was -8.2%. For `CCOC(=O)C1=C(O)CSC1=Nc1cccc(Cl)c1` the value was 9%; for `CC1CCCN(C(C(=O)Nc2ccc(C(C)C)cc2)c2ccc3c(c2)OCO3)C1` (centres undefined), 16.7%. Take `Cc1cc(C=O)c(C)n1-c1ccc(NC2CCCCC2)c([N+](=O)[O-])c1`: the inhibition is 15.9%. For `NS(=O)(=O)c1cccnc1Nc1cccc(Cl)c1` the value was 5.6%; for `CCC(C(=O)Nc1ncccn1)(C(F)(F)F)C(F)(F)F`, -8.6%; for `COCCOC(=O)c1sc(=S)n(CCOC)c1N`, 1%. As to `O=C(NC1(C(F)(F)F)N=C2SCCN2C1=O)c1ccco1` (centres undefined), the inhibition is -10%. For `Cc1noc(C)c1S(=O)(=O)Nc1ccc(C(=O)O)cc1` the value was 1.8%; for `CC(=O)N1CCN(c2ccc(NCc3ccc(C(C)C)cc3)cc2)CC1`, 37%; for `C=CCOc1nc2c(c(=O)n(C)c(=O)n2C)n1Cc1ccc(Cl)cc1Cl`, 8.1%.

Regarding `CC1(C)CC(=O)C=C(NC2CC(C)(C)NC(C)(C)C2)C1`, the inhibition is 9.6%.

For `CC(=O)Nc1ccn(Cc2c(F)cccc2Cl)n1`, the inhibition is 6.2%. For `Cc1ccc(C(=O)c2c(NC(=O)c3ccncc3)sc3c2CCCC3)cc1`, the inhibition is 67.8% (active). Next, `CC(=O)N1CSCC1C(=O)O` (centres undefined): 6.7%.

`O=C(Nc1nnc(C2CC2)s1)c1ccccn1`: the inhibition was -32.1%. Turning to `Cc1ccc2oc(=O)c3cnn(CC(=O)N4CCN(c5ccccn5)CC4)c3c2c1`, the inhibition is 20.1%. Next, `CCOC(=O)N1CCN(C(=O)COc2ccc(Br)cc2)CC1`: -4.3%; `COc1ccc2c(c1OC)C(=O)OC2Nc1nc(-c2ccccc2)cs1` (centres undefined): 8.8%; `C=CCn1c(SCn2nnc3ccccc3c2=O)nnc1-c1ccc(Cl)cc1`: 67.1% (active). Take `CC1CN(C2CCCCC2)c2nc3c(c(=O)n(C)c(=O)n3C)n2C1` (centres undefined): the inhibition was 82.2% (active). Next, `O=C(c1cccc(N2CCCC2=O)c1)N1CCOCC1`: 5.6%; `CN(C(=O)CSc1nnnn1-c1ccccc1)C1CCCCC1`: 36.3%; `S=C(NCCC1=CCCCC1)Nc1ccccc1`: 14.4%. Next, `CCOC(=O)C(C)Oc1cccc2c(=O)n(CC(=O)N3CCc4ccccc43)ccc12` (centres undefined): 9%; `Cc1cc(=O)oc2cc(OC(C)C(=O)Nc3ccc(N4CCOCC4)cc3)ccc12` (centres undefined): -6.3%. For `COc1ccc(-n2c(SCC(=O)Nc3sc4c(c3C#N)CCCC4)nnc2-c2ccc(O)cc2)cc1` the value was 33.9%; for `CC(=O)Nc1cccc(NC(=O)c2c(-c3ccccc3)noc2C)c1`, 74.3% (active).

On to `O=C(Nc1ccncc1)c1c(F)cccc1F`, for which the inhibition was 40.2%.

With `COC(=O)c1ccc(CSc2nncn2C)cc1`, the inhibition was 21.6%.

For the compound `O=C(Nc1sc2c(c1-c1nc3ccccc3[nH]1)CCCC2)C1CC1`, the inhibition is 40.5%. For `Cc1ccc(CNC(=O)c2ccccc2CCc2ccccc2)cc1` the value was 29.1%. Next, `N#Cc1nc(Cc2cccc3ccccc23)oc1NCc1ccc2c(c1)OCO2`: 63.7% (active); `CCCCNCc1ccc(SC)cc1`: 4.1%; `C=CCn1c(COc2cccc3cccnc23)nnc1SCC(=O)OC`: -306%. As to `Cc1ccc(SCc2cc(=O)[nH]c(N3CCCCC3)n2)cc1`, the inhibition is 14.9%.

`Cc1cc(=O)[nH]c(SCc2cccc(F)c2)n1`: the inhibition is 23.7%.

On to `CCC(c1nnnn1C1CCCC1)N(Cc1cccs1)Cc1cc2cccc(C)c2[nH]c1=O` (centres undefined), for which the inhibition is -52.1%.

As to `CCn1c(SCC(=O)c2ccc(Cl)s2)nnc1-c1cccs1`, the inhibition is 69.2% (active). `CC(=O)Nc1ccc(N2C(=O)C3C4CC(=O)C(c5ccccc54)C3C2=O)cc1` (centres undefined): the inhibition was -8.5%. For `CC(C)(C)NC(=O)COc1ccc(CNc2ccc3[nH]c(=O)[nH]c3c2)cc1` the value was 31.4%; for `C=CCC(NCCCO)c1cccc(OC)c1OC` (centres undefined), -26.1%. For `CC(C)(C)c1cc2cccnc2n1Cc1ccccc1` the value was 0.7%; for `Cc1cccc(-n2c(N)c(C(=O)N3CCN(C)CC3)sc2=S)c1`, 19.9%; for `CCN(CCCNC(=O)C1CCN(S(=O)(=O)c2cnc[nH]2)CC1)c1ccccc1`, 81.8% (active). On to `CCCCNC(=O)C1CCCN(S(=O)(=O)c2ccc(S(=O)(=O)NCC(C)C)cc2)C1` (centres undefined), for which the inhibition was 46%. Next, `CCOC(=O)N1CCC(NC(=O)Cn2cc3c(n2)CCCCC3)CC1`: -10.8%. Next, `N#Cc1c2c(c(N3CCN(CCO)CC3)n3c1nc1ccccc13)CCCC2`: 58.2% (active).
